Test results published in PubChem BioAssay AID1259397 (Fisher Drug Discovery Resource Center, 2018).
Values joined by “and” are separate entries in the source; they are usually repeats but may differ in a detail not shown here. Identical values can stand only once. Screen size: about 130,000 compounds; about 230 (0.18%) were called active.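 The calls were made as follows: active = inhibition of cGAS enzyme activity at or above 60%; inactive = the rest.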 For the sample, actives were picked, then their nearest neighbours and some compounds at random.

Biological target: Cyclic GMP-AMP synthase (Mus musculus) (UniProt Q8C6L5)
Sequence (Q8C6L5 whole entry, looked up): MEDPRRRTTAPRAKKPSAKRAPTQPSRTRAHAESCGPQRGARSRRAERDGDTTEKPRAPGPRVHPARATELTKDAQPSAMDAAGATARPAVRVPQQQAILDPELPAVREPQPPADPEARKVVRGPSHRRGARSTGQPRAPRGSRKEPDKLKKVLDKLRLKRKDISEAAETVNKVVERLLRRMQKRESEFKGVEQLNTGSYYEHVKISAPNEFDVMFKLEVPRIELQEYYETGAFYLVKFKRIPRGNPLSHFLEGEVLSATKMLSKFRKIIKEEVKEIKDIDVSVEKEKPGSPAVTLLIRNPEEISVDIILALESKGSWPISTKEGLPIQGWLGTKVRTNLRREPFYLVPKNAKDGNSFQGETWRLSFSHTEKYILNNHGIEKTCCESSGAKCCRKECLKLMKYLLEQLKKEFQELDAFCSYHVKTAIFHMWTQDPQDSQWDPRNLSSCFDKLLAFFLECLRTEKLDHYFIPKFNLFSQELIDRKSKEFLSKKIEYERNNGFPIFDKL
Experiment: inhibitors of Mus musculus cyclic GMP-AMP synthase, initial high-throughput assay, cell-free, RapidFire MS (AID 1259397);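 also: enzyme stimulated by 45 bp dsDNA with ATP and GTP substrates; cGAMP share of summed cGAMP plus half ATP and half GTP signals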
Details: recombinant mouse cGAS, cGAMP by RapidFire MS; at 12.5 µM; active compounds read high

inhibition, inactive:
COc1ccc(NC2CCCN(c3nc(C(F)(F)F)nc(C)c3C)C2)cc1 (stereo not drawn) -21.1%
COc1cc(CNC(C)(C)CO)ccc1OCC(=O)Nc1ccc(C)cc1 -4.89%
O=C(Nc1ccccc1Cl)C(=O)N1CCC2(CC1)C(=O)Nc1ccccc12 -33.1%
CCCNC(=O)C1(C)CCCN(Cc2c(C)nn(-c3ccccc3)c2C)C1 (stereo not drawn) -6.24%
COc1ccc(OC)c(NC(=O)C(C)N2CCN(Cc3ccc(Cl)s3)CC2)c1 (stereo not drawn) -4.59%
O=C(NCCC(F)(F)F)c1csc(N2CCN(Cc3ccccc3)C2=O)n1 -6.72%
N#Cc1cccc(CN2CCN3C(C(=O)NCCCc4ccccc4)=COC3=NC2=O)c1 -8.68%
CN(Cc1ccc(Br)s1)C(=O)CSCc1ccc(C#N)cc1 7.87%
Fc1ccc(-c2[nH]ncc2CNCc2ccc(OC(F)(F)F)cc2)c(F)c1 -8.38%
O=C(NCC1(c2ccc(F)cc2)CCCC1)C1CCN(C(=O)C2CC2)CC1 0.199%
Cc1ccc(C)c(C=C2SC(N3CCOCC3)=NC2=O)c1 -2.54%
OC(c1ccc(Cl)c(F)c1)c1ncc(-c2ccccc2Cl)[nH]1 (stereo not drawn) -1.95%
CC(Nc1cccc(Br)c1)N1C(=O)CCC1=O (stereo not drawn) -5.36%
N#Cc1ccc(F)c(COC(=O)c2cncc(Br)c2)c1 6.6%
CSCc1ccc(C(=O)N2CCCC(C(=O)c3ccc4c(c3)OCO4)C2)o1 (stereo not drawn) -4.82%
CCc1ccc(Cl)c(CC)c1NC(=O)c1cnccn1 -4.79%
O=C1N(CCCc2ccccc2)CCCC12CCN(c1cnccn1)C2 (stereo not drawn) -11%
CCN(Cc1ccncc1)C(=O)C1CCC(=O)N(Cc2ccccn2)C1 (stereo not drawn) -3.05%
CC(Nc1ncnc2sc3c(c12)CCCC3)c1ccccc1 (stereo not drawn) -2.34%
CCC(N)(C(=O)OC)c1ccccc1 (stereo not drawn) -5.42%
COC(=O)CCC(=O)N1CCCC(C(=O)c2ccc(-c3ccccc3)cc2)C1 (stereo not drawn) -2.49%
Cc1cccc[n+]1CC(=O)C12CC3CC(CC(C3)C1)C2 -6.75%
CCN(Cc1ccccc1)C(=O)COC(=O)c1cccc(O)c1 5.18%
CC(N)=C(C#N)C(=O)COC(=O)c1ccc([N+](=O)[O-])o1 -1.77%
CCC1=NOC(C(=O)NCCn2c(C)cc(C)nc2=O)C1 (stereo not drawn) 0.535%
Cc1cn2c3c(=O)n(CCc4ccccc4)c(=O)n(C)c3nc2n1CCOCCO -7.78%
O=S(=O)(c1ccc(Oc2nc(C(F)(F)F)nc3ccccc23)cc1)N1CCOCC1 -25.2%
CC(=O)Nc1ccc(Cl)c(C(=O)NC(CCn2ccnc2)c2ccccc2)c1 (stereo not drawn) -10.1%
CC(N)=C(C#N)C(=O)COC(=O)C12CC3CC(CC(Br)(C3)C1)C2 -14%
Cc1ccccc1NC(=O)Cn1cc(S(=O)(=O)c2ccc(F)cc2)c(=O)c2cc3c(cc21)OCO3 -8.2%
CN(C(=O)c1ccc(=O)[nH]n1)C1c2ccccc2-c2ccccc21 -2.89% and -15.8%
CCN(CC(=O)NC(C)(C)C)c1cc(Cl)nc(N)n1 -6.72%
COc1ccccc1CCc1nnc(CCC(=O)NC(C)CCn2cccn2)o1 (stereo not drawn) 2.62%
COc1ccc(OC)c(C2CCCN2Cn2nc(-c3ccccc3F)n(C)c2=S)c1 (stereo not drawn) -6.22%
CS(=O)(=O)Cc1nc(-c2cc3c(cc2F)NC(=O)CC3)cs1 -12.8%
O=[N+]([O-])c1cc(S(=O)(=O)C(F)(F)F)ccc1N1CCCC1 -9.38%
O=C(CCn1c(=O)oc2cc(Cl)ccc21)N1CCN(c2ccccc2Cl)CC1 -7.84%
CN(Cc1nc(-c2ccc(Br)s2)no1)c1nccs1 -1.14%
Cc1ncc(-c2c(-c3ccccc3)ncn2Cc2csc(N)n2)[nH]1 -18.8%
C#CC(CC)(CC)NC(=O)c1ccc(S(C)(=O)=O)cc1 1.64%
Cc1cccc(Nc2ncccc2C(=O)NCc2ccccn2)c1C 1.13%
O=C(Cn1ccc(=O)c2ccccc21)Nc1cc(Cl)ccc1C(=O)N1CCCC1 -4.35%
O=C(NCCc1ccccc1)C1=COC2=NC(=O)N(Cc3ccccc3C(F)(F)F)CCN12 -9.37%
CCC1(C)Cc2ccccc2-c2nc3[nH][nH]c(=S)n3c(=O)c21 (stereo not drawn) 15%
O=C(CC1CSc2nccc(=O)n21)Nc1ccc(Oc2ccccc2)cc1 (stereo not drawn) -4.45%
CC(C)c1cc(C2CCN(C(=O)CN3CCOC3=O)CC2)[nH]n1 -25.2%
COC(=O)C[C@H]1[C@]2(C)C[C@@]34OC5(C)OC6(C(OC(C)=O)[C@@]3(OC(C)=O)[C@H]2OC(C)=O)C2CC(=O)O[C@@H](c3ccoc3)[C@]2(C)CCC6(O5)[C@]14C (stereo partly drawn) 1.62%
CC(C)(C)CN(CCO)Cc1ncc(C(C)(C)C)o1 -4.58%
Cc1cnn(CC2CCN(C(=O)c3ccccc3C3CCNC3)CC2)c1 (stereo not drawn) 3.82%
CC1(C(=O)NS(=O)(=O)c2cccc(OC(F)F)c2)CCN1C(=O)COc1ccc(Cl)cc1 (stereo not drawn) -4.55%
CC(C)c1ccc2c(c1)CCCN2C(=O)CSC1CCS(=O)(=O)C1 (stereo not drawn) -7.34%
COc1ccc(CC(=O)OCc2cc(-c3ccc4c(c3)OCO4)on2)cc1OC -7.02%
CC(Cn1ccnc1)NS(=O)(=O)c1ccccc1 (stereo not drawn) -2.43%
C=CCNC(=O)c1cccnc1-c1ccc(OC)c2ncccc12 -6.67%
COCCn1c(-c2cc(OC)ccc2OC)csc1=Nc1ccc(OC)cc1 -17.5%
O=C(Nc1ccc(F)cc1)Nc1ccc(OC(F)F)cc1 -13.8%
O=C(CCc1nc2ccccc2s1)NC1CCN(Cc2ccccc2)C1 (stereo not drawn) -1.33%
O=C(CN1C(=O)NC2(CCCC2)C1=O)N1CCN(C(=O)c2cccs2)CC1 -1.67%
